In the library only some 11% were active in any assay of this set; here they are far more common.
IMPase cell inh: cell-permeable inhibitors of inositol monophosphatase (IMPase); CHO-M1 cells, IP1 accumulation, HTRF TR-FRET ratio; inhibition (IP1 accumulation), % at 46.1 µM; 120,000 tested, under 10 active; AID 901; active means well fitted curve in the direction sought with a large enough effect in the signal ratio, not every such curve was filed as active; inconclusive means small, poorly fitted or top-dose-only effect, or a change in a side signal; inactive means no such curve, though single readings can be large or run the other way; the % refers to the signal ratio;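 further: cells stimulated with carbachol in lithium chloride buffer; plate controls were DMSO basal wells for no effect and reference inhibitor wells for full effect; higher means more IMPase inhibition seen as more IP1 and lower FRET ratio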
Target sequence (P97697 whole entry, looked up): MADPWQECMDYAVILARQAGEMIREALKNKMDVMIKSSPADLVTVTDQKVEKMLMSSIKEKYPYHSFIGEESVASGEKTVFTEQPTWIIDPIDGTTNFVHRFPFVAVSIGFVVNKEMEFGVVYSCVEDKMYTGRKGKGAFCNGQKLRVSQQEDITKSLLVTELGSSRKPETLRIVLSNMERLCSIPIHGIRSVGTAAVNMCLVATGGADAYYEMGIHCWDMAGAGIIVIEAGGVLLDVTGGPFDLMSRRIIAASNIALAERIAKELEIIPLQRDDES
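Measured: the HTRF emission ratio (665/620 nm) plus the 620 nm donor channel, each fitted to the Hill equation to give AC50. Cells were CHO-M1 given compounds up to 46 uM and a 30 min carbachol stimulation at 37C.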
ALOX12 inhib: blocks human 12-lipoxygenase activity. P18054. purified 12-hLO, xylenol orange hydroperoxide absorbance. Potency, µM (doses to about 57.1 µM), inactives show at the highest dose activity change, negative = inhibition, usual class: inhibitors. 150,000 tested, 0.12% active; further: potency means the concentration at half of the fitted maximal effect; nearly all actives have a fitted effect of over 55% in size
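150 nM 12hLO, 25 mM Hepes pH 7.0 + 0.01% Triton X-100; cpd preinc 15 min RT; 40 uM arachidonic acid, 30 min RT; Fe-XO 30 min; A573/A405 ratio as read-out.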
PNC assembly inh: inhibitors of perinucleolar compartment assembly; PC3M PTB-GFP, PNC prevalence imaging, 16 h; active compounds read low; activity change (PNC), negative = inhibition, % at 10 µM; 140,000 tested, 3.1% active; AID 2417;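 active means readout at or below -70, meaning at least 70% loss of cells showing the perinucleolar compartment, a nuclear body marking cancer cells; inconclusive means readout between -30 and a set limit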;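 further: plate controls were DMSO wells for no effect and camptothecin positive control wells for full effect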
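Read-out is percentage of cells bearing a perinucleolar compartment, from automated 20x imaging of fixed, Hoechst-stained PC3M PTB-GFP cells. Cells were seeded 4 h, then exposed 16 h to compound (23 nl of library stock) in duplicate plates.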
IMPase Li inh: cell-permeable IMPase inhibitors with lithium potentiation; CHO-M1 cells, IP1 TR-FRET (IP-One), carbachol + lithium; Potency, µM (doses to about 59.4 µM), without a hit: top-dose activity, negative = IMPase inhibition, most hits filed as inhibitors; 210,000 tested, 0.35% active; AID 1457;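 further: IP1 builds up when IMPase is blocked and the TR-FRET signal falls; potency means the concentration at half of the fitted maximal effect; plate controls were basal vehicle for no effect and high inhibitor control for full effect; nearly all actives have a fitted effect of over 50% in size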
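Readout is a homogeneous TR-FRET IP1 immunoassay (Ex 320, Em 665 and 620), where raised cytosolic IP1 lowers signal. Cells were CHO-M1 treated 30 min at 37C with test compounds plus a little lithium; AC50 values came from Hill-equation fitting.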
HPGD inh: inhibitors of human 15-hydroxyprostaglandin dehydrogenase (HPGD) | P15428 | purified HPGD, NADH fluorescence kinetic, PGE2 substrate | Potency, µM, inactives show top-dose activity change, negative = inhibition, most hits filed as inhibitors | 150,000 tested, 4.3% active | AID 894; active means well fitted inhibition curve with a large enough effect, not every such curve was filed as active; inconclusive means small, poorly fitted or top-dose-only effect, or another doubt; inactive means no such curve, though single readings can be large or run the other way; further: potency means the concentration at half of the fitted maximal effect
Target sequence (P15428 whole entry, looked up): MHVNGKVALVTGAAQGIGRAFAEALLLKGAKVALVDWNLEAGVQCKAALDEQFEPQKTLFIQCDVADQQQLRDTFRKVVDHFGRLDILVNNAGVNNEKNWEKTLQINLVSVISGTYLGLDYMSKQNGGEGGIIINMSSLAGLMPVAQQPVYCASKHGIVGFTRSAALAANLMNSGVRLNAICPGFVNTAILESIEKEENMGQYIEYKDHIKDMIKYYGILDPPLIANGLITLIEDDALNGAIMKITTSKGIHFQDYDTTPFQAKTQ
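NADH formation kinetics: reaction with 30 uM PGE2 and 1 mM NAD+ (final), 20 nM enzyme, Tris-HCl pH 8 with Tween 20, after 15 min compound preincubation at room temperature. Fluorescence change, last versus first of five reads.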
ALDH1A1 block: ALDH1A1 (human) enzyme inhibition. 220,000 tested, 7.3% active. AID 1030. Purified ALDH1A1, NADH fluorescence, propionaldehyde substrate. Potency, µM (titrated, usually from 75.3 µM), inactives show at the top dose activity, negative = inhibition, most hits filed as inhibitors. P00352; active means well fitted inhibition curve with a large enough effect, not every such curve was filed as active; inconclusive means small, poorly fitted or top-dose-only effect, or another doubt; inactive means no such curve, though single readings can be large or run the other way;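 further: potency means the concentration at half of the fitted maximal effect; plate controls were no enzyme wells and a reference inhibitor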
An asterisk follows results filed as active; ? = inconclusive; . = no result given; [ ] = another dose, or the depositor's remark. Unless noted, the call rests on the fitted dose curve; in most records, active means well fitted curve in the direction sought with a large enough effect; inconclusive means small, poorly fitted or top-dose-only effect, or another doubt; inactive means no such curve, though single readings can be large; an effect the other way counts as inactive or inconclusive. Unless noted, on the % scale 0 is the no-effect control and ±100 the full control effect.

SMILES | IMPase cell inh | ALOX12 inhib | PNC assembly inh | IMPase Li inh | HPGD inh | ALDH1A1 block
Cc1ccc(-c2cc(C(=O)N/N=C/c3c(C)nn(-c4ccccc4)c3C)n[nH]2)s1 | -2 | 1% | -115* | 13% | ? | ?
O=C(OCc1nnc(-c2ccccc2)o1)c1ccc2c(c1)OCO2 | -8 | -21% | -28 | 5%[38.3 µM] | 7.1µM* | -2%
OCc1cn(-c2ccccc2)nc1-c1ccc(-c2nn(-c3ccccc3)cc2CO)cc1 | 0 | -13% | 22 | 28µM* | ? | ?
CC(=O)NCCNc1nc(-c2ccccc2C)nc2ccccc12 | . | . | . | 4% | . | ?
O=C(C1=C[C@@H](C2CCCCC2)C[C@@H](OCc2ccc(CO)cc2)O1)N1CCN(Cc2ccccc2)CC1 | . | . | . | 18% | . | ?
O=C(N/N=C/c1ccccn1)c1ccc2nc[nH]c2c1 | . | . | . | . | . | -5%
COCCNC(=O)c1ccc2c(c1)ncn2-c1ccc(F)c(F)c1 | 2 | 2% | 69 | -17%[38.3 µM] | 2.5µM* | -15%
N#Cc1cccc(-c2cncnc2-n2ccnc2)c1 | . | -10% | . | 2% | -10% | 8%
COc1ccc(CC(=O)NCCC2=CCCCC2)cc1 | . | . | . | 8% | . | 24µM*
COc1cc(/C=N/NC(=O)CCN2CCN(Cc3ccccc3)CC2)cc(OC)c1OC | . | 3% | 14 | 29% | ? | ?
COc1cccc(-c2cc(NCc3ccccc3OC)ncn2)c1 | . | . | . | 13% | . | 9%
CC1(C)CNc2cc([N+](=O)[O-])ccc2S1 | . | . | . | 1% | . | 3%
COc1ccccc1OC(C)C(=O)Nc1c(C(=O)c2ccc(Cl)cc2)oc2ccccc12 (centres undefined) | -5 | . | . | . | . | .
N/C(=N\OC(=O)c1ccccc1Cl)c1ccccc1 | 12 | 1% | 79 | -9%[38.3 µM] | 11µM* | -10%
CC(=O)Nc1ccc(OS(=O)(=O)c2cc(Cl)ccc2C)cc1 | . | . | . | 13% | . | ?
CCc1ccc2oc(-c3cc(N)ccc3O)nc2c1 | -6[1.84 µM] | -14% | -27 | 16%[38.3 µM] | -16% | ?
COc1ccccc1NC(=S)N1CCC(C(=O)c2ccc(F)cc2)CC1 | . | . | . | 0% | . | 5%
[N-]=[N+]=CC(=O)CC(c1ccccc1)N1C(=O)c2ccccc2C1=O (centres undefined) | 1 | -14% | ? | 10%[38.3 µM] | -6% | ?
CC(C)NC[C@@H](O)COc1cccc2ccccc12 | -12 | 7% | . | -3% | 4% | 3%
Cc1cc(C)n(-c2nc3c(c(=O)[nH]c(=O)n3C)n2CC(O)COc2ccc(Cl)cc2Cl)n1 (centres undefined) | -5 | 6% | 61 | 5% | 3.5µM* | 3%
COC(=O)c1cccc(-c2ccc(C(c3c(C)[nH][nH]c3=O)c3c(C)[nH][nH]c3=O)o2)c1 | . | . | . | 9% | . | 6.3µM*
COC(=O)c1cc(NCc2ccc3c(c2)OCO3)ccc1N1CCOCC1 | 27 | -4% | 35 | 32%[38.3 µM] | -6% | 14µM*
O=C(Nc1nccs1)c1ccc(N2C(=O)C3CCCCC3C2=O)cc1 (centres undefined) | . | . | . | 9% | . | ?
O=C(NCc1ccco1)c1cccs1 | 7 | -12% | -3 | -7%[38.3 µM] | 25µM* | ?
CN1CCN(CCc2ccc(Cl)c(Cl)c2)CC1 | -4 | 1% | . | ? | 1% | 10%
SMILES | IMPase cell inh | ALOX12 inhib | PNC assembly inh | IMPase Li inh | HPGD inh | ALDH1A1 block
CC(C)CNC(=O)CC(=O)NN=C1CCCC1 | . | 0% | -113* | -5% | -6% | -2%
CC(Sc1nnc2ccccn12)C(=O)Nc1ccc(Cl)cn1 (centres undefined) | -6 | -6% | 22 | 10%[38.3 µM] | -11% | 15%
NC(=O)CNC(=O)[C@@H]1CC2(CC(c3ccc(Cl)cc3)=NO2)CN1C(=O)c1ccccc1 (some centres undefined) | 7 | 4% | -24 | -2%[38.3 µM] | -19% | 28µM*
c1ccc(Oc2cc(-c3ccccc3)nc(-c3ccccc3)n2)cc1 | 11 | 1% | 48 | 5% | -9% | 1%
Cc1cccc(N2CCN(Cc3nnc(-c4ccccc4C)o3)CC2C)c1 (centres undefined) | 7 | . | . | . | . | .
CC1CCC2(CC1)NC(=O)N(CC(=O)Nc1nc(-c3ccc(F)cc3)cs1)C2=O (centres undefined) | 1 | -3% | ? | 14µM* | -13% | ?
CC(C)(O)C1CC[C@@]2(C)C3CCC4[C@@]5(C)CCCC(C)(C)C5C(O)C[C@]4(C)[C@]3(C)CC[C@@H]12 (some centres undefined) | . | -1% | . | -5% | -6% | -4%
CCCCC/C=C\C/C=C\C/C=C\C/C=C\CCCCCC(N)=O | . | 2% | . | 14% | -6% | -2%
CC1CCN(c2cc(N(C)CCO)c([N+](=O)[O-])c3nonc23)CC1 | . | . | . | 3% | . | ?
CC1CCCCN1C(=O)CSc1ccc(-c2ccc(F)cc2)nn1 (centres undefined) | -8 | 0% | ? | 0%[38.3 µM] | 22µM* | ?
CCCCCCCCCCCCCCC[C@H](O)[C@@H](N)CO | . | 2% | . | 0% | -5% | 7%
CC1=C(C(=O)OC2CCCC2)C(c2c(Cl)cccc2Cl)CC(=O)N1 (centres undefined) | 7 | . | . | . | . | .
CSc1nc(C)c2c(c1C#N)CCCC2 | -4 | 2% | ? | 12%[38.3 µM] | -20% | 25µM*
O=C(Nc1cc2c(cc1C(=O)c1ccccc1Cl)OCCO2)c1ccccc1 | 1 | . | . | . | . | .
Cc1ccc(NC(=O)c2sc(=S)n(-c3cc(C)ccc3F)c2N)cc1 | . | . | . | 5% | . | 13µM*
Fc1ccc(CSc2nnc(-c3cccs3)o2)cc1 | 5 | -16% | ? | -3%[38.3 µM] | 16µM* | -14%
COCCOC(=O)c1c(C)oc2ccc(O)c(CN3CCC(C)CC3)c12 | 9 | 0% | -110* | 1%[38.3 µM] | 4% | 8%
Cc1cc(C)n2nc(SCc3nnc(SCc4ccccc4Cl)s3)nc2n1 | -2 | 0% | ? | -6% | 28µM* | 8%
CC(O)CNc1cc(N)c([N+](=O)[O-])cc1[N+](=O)[O-] (centres undefined) | . | -3% | -17 | -7% | -19% | 1%
O=C(CCCN1C(=O)/C(=C/c2ccccc2Cl)SC1=S)Nc1ccccn1 | -2 | 0% | 17 | 5% | 16µM* | -2%
COc1ccccc1C(=O)NC(=S)N1CCc2ccccc21 | . | . | . | 13% | . | 14µM*
CCOC(=O)CSc1nc(-c2ccc(F)cc2)cc(C(F)(F)F)c1C#N | 10 | . | . | . | . | .
COc1ccccc1-c1cncnc1N1CCN(C)CC1 | . | . | . | 10% | . | 1%
